Screening data (PubChem BioAssay)
HT1080 IDH1KD tx = HT-1080 IDH1 knockdown cell toxicity (counter line); HT-1080 IDH1 knockdown viability, ATP luminescence, 48 h; Potency, µM (series often up to 46.1 µM), without a hit: top-dose activity, negative = toxicity, most hits filed as cytotoxic; actives 2% (n = 360,000);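 also: 0% = DMSO wells and -100% = cell-free medium wells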
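Cytotoxicity counter-line: IDH1KD HT-1080, 48 h, CellTiter-Glo. Curves classed by r2, magnitude and activity.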
TDP1 cell noCPT = qHTS for Inhibitors of human tyrosyl-DNA phosphodiesterase 1 (TDP1): qHTS in cells in absence of CPT; DT40 Tdp1-/- hTDP1 cells, no CPT, ATP luminescence, 48 h; Potency, µM (highest dose often 46.2 µM), without a hit: top-dose activity change, negative = growth inhibition, usual class: inhibitors; actives 15% (n = 420,000); AID 686978, 2013; also: % is scaled to controls: 0 for no effect and ±100 for the full control effect; nearly all actives have a fitted effect of over 55% in size
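No-CPT arm: Tdp1-/-;hTDP1 DT40 cells (400/well) plus compounds, incubated ≥48 hr at 37 °C. Readout CellTiter-Glo luminescence.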
HepG2 viability = HepG2 cytotoxicity, counter-screen for TGF-b inhibitors; actives 0.76% (n = 410,000); Potency, µM (titrated, usually from 46.1 µM), for inactives: top-dose activity change, negative = cytotoxicity, actives largely listed as cytotoxic; HepG2 CAGA-GFP viability, ATP luminescence, 18 h; AID 588856
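HepG2 CAGA-GFP cells (1000/well, DMEM with 1% FBS) received compound, then TGF-beta at 500 pg/mL final, and were incubated 18 hours at 37 degrees C. Viability was read by CellTiter-Glo luminescence. Media-only wells were set as complete cell-killing and DMSO as no toxicity.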
TGFb SMAD3 inh = TGF-b pathway inhibition. Potency, µM (top dose mostly 46.1 µM), inactives show at the top dose activity, negative = inhibition, usual class: inhibitors. HepG2 CAGA-GFP TGF-b/SMAD3 reporter, GFP fluorescence, 18 h; TGF-beta stimulated, 500 pg/mL final. actives 1.2% (n = 410,000); also: % is scaled to controls: 0 for no effect and ±100 for the full control effect; nearly all actives have a fitted effect of over 65% in size
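Using HEPG2 CAGA-GFP reporter cells at 1000 cells/well, we pinned test compounds, stimulated with recombinant TGF-beta (500 pg/mL final) and measured total well GFP after 18 h.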
DT40 TDP1 CPT = DT40-hTDP1 cell growth loss with CPT; chicken DT40 Tdp1-/-;hTDP1 cells + 20 nM CPT, ATP luminescence, 48 h; Potency, µM (highest dose often 46.2 µM), without a hit: at the highest dose activity change, negative = growth inhibition, most hits filed as inhibitors; actives 12% (n = 420,000); AID 686979; also: % is scaled to controls: 0 for no effect and ±100 for the full control effect; nearly all actives have a fitted effect of over 55% in size
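Chicken DT40 Tdp1-/- cells complemented with human TDP1, 400 cells/well, exposed to compounds plus 20 nM camptothecin for at least 48 h at 37 C; viability read as ATP content by CellTiter-Glo luminescence.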
HT1080NT lethal = kills 2HG-producing HT-1080-NT fibrosarcoma cells. HT-1080-NT fibrosarcoma viability, CellTiter-Glo ATP luminescence, 48 h. Potency, µM (top dose mostly 46.1 µM), without a hit: at the top dose activity, negative = less viability, most hits filed as cytotoxic. actives 1.6% (n = 360,000). AID 686970;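 also: NT is the 2HG producing partner of a matched IDH1 knockdown line; 0% = DMSO-treated cells and -100% = media-only wells without cells; nearly all actives have a fitted effect of over 55% in size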
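Toxicity toward the 2HG-producing NT line was scored as %Activity, normalised to DMSO and no-cell wells, from CellTiter-Glo luminescence after 48 hours' treatment.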
The depositor's hits bear a star; ? = inconclusive; / = no result given; [ ] = another dose, or the depositor's remark. The list is not random: actives were taken first. Their share in the collection is about 17%. Calls follow the shape of the dose curve; as a rule, active = well fitted curve in the direction sought with a large enough effect; inconclusive = small, poorly fitted or top-dose-only effect, or another doubt; inactive = no such curve, though single readings can be large; an effect the other way counts as inactive or inconclusive. Potency is read from the fitted curve at half-maximal effect.

SMILES	HT1080 IDH1KD tx	TDP1 cell noCPT	HepG2 viability	TGFb SMAD3 inh	DT40 TDP1 CPT	HT1080NT lethal
CC(/C=N/NC(=O)c1cc(-c2ccncc2)nc2ccccc12)=C\c1ccco1	1µM*	3.7µM*	-6%	?	2.6µM*	0.89µM*
CC(=O)c1cccc(OCC(O)CN2CC=C(c3ccccc3)CC2)c1 (configuration not stated)	17%	16µM*	-29%	-29%	?	-1%
Cc1ccccc1NC(=O)CSc1nc2ccccc2c2nc(CCn3c(C)nc4ccccc43)nn12	/	18µM*	2%	0%	15µM*	/
CC(=O)OC1CC2(C)C(C(C)=O)CCC2C2CCC3=CC(=O)CCC3(C)C12 (configuration not stated)	7%	?	-7%	0%	?	7%
CN1CCN(c2ccc(N)cc2Cl)CC1	-18%	?	-9%	8%	?	-6%
O=C(Cn1c(=O)n(Cc2ccccc2)c(=O)c2sc3ccccc3c21)NCc1ccccc1Cl	/	?	10%	2%	-17%	/
COc1ccc(C(CNC(=O)Cc2ccc(Cl)c(Cl)c2)N2CCCCC2)cc1 (configuration not stated)	-3%	?	-31%	-18%	?	-26%
Cc1cc(N2CCNCC2)nc2ccccc12	-1%	?	-17%	-1%	-9%	?
C#C[C@]1(O)CC[C@H]2[C@@H]3CCC4=Cc5nc6nc7ccccc7n6cc5C[C@]4(C)[C@H]3CC[C@@]21C	-14%	12µM*	-13%	23%	?	-18%
O=C(c1ccccc1F)N1CCN(Cc2nc3sc4c(c3c(=O)[nH]2)CCCC4)CC1	-13%	-16%	-8%	?	2%	-8%
COC(=O)C1=C(c2cccc(OCc3ccccc3)c2)C[C@@H]2CC[C@H]1N2C(=O)NCCOc1ccccc1Cl	-10%	23µM*	-7%	-29%	?	-7%
OC12Oc3ccccc3C=C1N1CCC2CC1 (configuration not stated)	10%	-6%	4%	8%	-6%	15%
Cc1cccc(N2C(=O)NC(=O)C3(Cc4cc(C)ccc4N(C)C3)C2=O)c1 (configuration not stated)	4%	?	-1%	-21%	1%	3%
C=CCn1c(=O)c(C(=O)NCc2ccccc2)c(O)c2ccccc21	-9%	?	-11%	?	?	-11%
CC1CCN(C(=O)Cn2c(=O)oc3cc(S(=O)(=O)N4CCCCC4)ccc32)CC1	11%	-21%	52%	14%	0%	10%
Oc1ccccc1-[n+]1c(-c2ccccc2)cc(-c2ccccc2)cc1-c1ccccc1	?	2.3µM*	-40%	?	1.3µM*	15µM*
Cn1c(O)c(/C=N/Nc2ccccc2)c(=O)n(C)c1=O	7.3µM*	-7%	1%	4%	22%	8.2µM*
CC1=CC2OC3CC4OC(=O)C=CC=CC(=O)OCCC(C)C(O)C(=O)OCC2(CC1)C4(C)C31CO1 (configuration not stated)	/	0.16µM*	/	0%	0.023µM*	0.16µM*
CN(C)C1C(=O)C(C(N)=O)=C(O)[C@@]2(O)C(=O)C3=C(O)c4c(O)ccc(Cl)c4[C@](C)(O)C3CC12 (some centres not stated)	/	18µM*	/	/	16µM*	/
COc1ccc(NP(=O)(Oc2ccccc2OC)Oc2ccccc2OC)cc1	-14%	16µM*	0%	-5%	?	1%
C=C1C(=O)O[C@@H]2C[C@@H](C)[C@@H]3C4OC4C(=O)[C@@]3(C)[C@@H](O)[C@H]12 (some centres not stated)	9.2µM*	0.52µM*	-88%	2.8µM*	1µM*	15µM*
Cc1ccc(O)c(C(=O)c2cc(C(=O)NCCC(C)C)c(=O)n(CCC(C)C)c2)c1	-6%	18µM*	8%	?	23µM*	-9%
CCSP1(=S)N=C(N2CCOCC2)C(C#N)=C2CCCN21 (configuration not stated)	2%	-44%	5%	-17%	-4%	9%
Cc1c(P(=S)(c2ccccc2)c2ccccc2)[n+]2ccccc2n1C/C=C/c1ccccc1	/	/	20µM*	?	/	/
CC(=O)c1ccc2c(c1)C1C(Cl)C(Sc3ccccc3[N+](=O)[O-])CC1C(c1ccccc1)N2 (configuration not stated)	-21%	15µM*	-15%	-3%	12µM*	-24%
SMILES	HT1080 IDH1KD tx	TDP1 cell noCPT	HepG2 viability	TGFb SMAD3 inh	DT40 TDP1 CPT	HT1080NT lethal
Cc1ccc(-c2cc(-c3ccccc3)cc(-c3ccccc3)[n+]2-c2ccc(C(=O)O)cc2)cc1	9%	3%	-3%	18%	-3%	14%
CCOC(=O)C(O)(c1ccc(N=c2ccccn2C)cc1)C(F)(F)F (configuration not stated)	2%	3%	3%	-10%	6%	2%
C[N+]1(CCF)[C@@H]2CC[C@H]1CC(OC(=O)C(O)(c1ccccc1)c1ccccc1)C2 (some centres not stated)	/	-2%	/	/	11%	/
COc1ccc(CCNC(=O)C(=O)NCC2OCCN2S(=O)(=O)c2ccc(Cl)cc2)cc1 (configuration not stated)	-2%	?	-14%	-11%	?	-21%
CC1CCN(C(CC(=O)c2ccccc2)C(=O)c2ccccc2)CC1 (configuration not stated)	?	2.1µM*	22µM*	?	2.6µM*	-12%
c1ccc2c(CCN3CCCCC3)c[nH]c2c1	?	0%	-22%	3%	-14%	-13%
CS(=O)(=O)c1ccc(C2=C(CNC(=O)c3ccc([N+](=O)[O-])cc3)[C@H]3CC[C@@H](C2)N3Cc2ccccc2)cc1	-10%	-26%	-27%	-2%	-18%	-12%
CCOC(=O)[C@]1(C#N)[C@@H]2C=CC(C(C)=O)=CN2[C@@H](C(N)=O)[C@@H]1c1ccsc1	-1%[9.24 µM]	?	-1%	14%	?	4%
C[C@@H]1CNC(=O)c2c(C(=O)Nc3cccc(Cl)c3)ncn21	-20%	21µM*	-8%	?	21µM*	-20%
